According to PubChem BioAssay AID1479 (National Center for Advancing Translational Sciences (NCATS), 2009):
In all, about 280,000 compounds went through this assay and about 820 (0.29%) were called active. Roughly 1% stayed inconclusive and do not appear here. This is one part of a sample in which actives are shown more often than they occur. Unmarked numbers belong to inactive results. Calls come from the whole dose curve; as a rule, active = well fitted curve in either direction with a large enough effect; inconclusive = small, poorly fitted or top-dose-only effect; inactive = flat fitted curve, though single readings scatter.

Assay: Total Fluorescence Counterscreen for Inhibitors of the Interaction of Thyroid Hormone Receptor and Steroid Receptor Coregulator 2
Settings: TRb/SRC2 Texas Red total fluorescence interference; series mostly up to 106 µM; fluorescence change, negative = quenching: at the top concentration
Source text: NIH Molecular Libraries Probe Production Network [MLPCN]
NIH Chemical Genomics Center [NCGC]
Assay Provider: R. Kip Guy, St. Jude Children's Research Hospital
Thyroid receptor (TR) regulates many homeostatic processes including basal metabolism, cardiovascular function, body weight, and lipid trafficking. TR modulators are potential therapeutics for obesity and hyperlipidemias but current thyroid analogs have undesirable side effects, particularly cardiac stimulation. To identify inhibitors that specifically prevent the interaction of TR with the steroid receptor […] 2 (SRC2), a fluorescence polarization assay was screened. This assay detects interaction of the ligand-binding domain of human TRb with a Texas Red labeled SRC2 peptide, corresponding to a 20 amino acid region of the nuclear receptor interaction domain (Arnold et al., 2006). Total fluorescence (555 nm excitation and 632 nm emission) was measured to identify potential fluorescent and light absorbing compounds. Such compounds may be artifacts that interfere with the fluorescence polarization assay.
Arnold, L. A.; Estebanez-Perpina, E.; Togashi, M.; Shelat, A.; Ocasio, C. A.; McReynolds, A. C.; Nguyen, P.; Baxter, J. D.; Fletterick, R. J.; Webb, P.; Guy, R. K. A high-throughput screening method to identify small molecule inhibitors of thyroid hormone receptor coactivator binding. Sci STKE 2006, p 13.
NCGC Assay Protocol Summary:
For screening, 5 uL/well 0.6 uM TRb and 20 nM SRC2 Texas Red in protein buffer (20mM Tris hydrochloride, 100mM NaCl, 10% glycerol, 1mM EDTA, 0.01% NP-40, 1mM DTT, 1uM T3 and 5% DMSO) was dispensed into black solid 1536-well plates (Grenier) using a solenoid-based dispenser. Following transfer of 23 nL compound or DMSO vehicle by a pin tool, the plates were centrifuged 15 s at 1000 RPM and incubated 5 hr at ambient temperature. The plates were read by an Envision (Perkin Elmer) to detect fluorescence polarization of SRC2 Texas Red (555 nm excitation and 632 nm emission). Data were normalized to unbound (all components except TRb) and bound SRC2 Texas Red controls. Total fluorescence (TF) was calculated as follows: TF = S + 2P where S and P are fluorescence readings in the parallel and perpendicular channels, respectively.
Keywords: NIH Roadmap, MLPCN, MLI, MLSMR, qHTS, NCGC, qHTS, thyroid hormone receptor, steroid receptor coactivator, fluorescence polarization
% is set by controls: 0 for no effect and ±100 for the full control effect; potency is the fitted concentration of half-maximal effect; tags give direction and shape of the fitted curve or compound fluorescence and quenching.

SMILES	fluorescence change, negative = quenching	Potency
CCCCn1cc(S(=O)(=O)c2ccc(OCC)cc2)c(=O)c2cc(OC)c(OC)cc21	-1.29%	
COc1ccc(CCNC(=O)c2cc3cccc4c3n2CC(C)S4)c(OC)c1OC (stereo not drawn)	-1.75%	
Cc1ccccc1CNC(=O)CCc1cn(Cc2ccccc2C)c2ccccc12	-3.5%	
Cc1ccc(S(=O)(=O)n2nc(-c3ccc(Cl)cc3)nc2NCc2ccccc2)cc1		1000 µM [quencher] (active)
CCOC(=O)C1CCN(c2nc3c(S(=O)(=O)c4ccc(CC)cc4)nnn3c3ccc(Cl)cc23)CC1	3.96%	
COc1cc(OC)cc(-c2nc3nc(C)c(CCC(=O)Nc4ccccc4)c(C)n3n2)c1	-5.62%	
Cc1ccc(-n2c(SCC(=O)c3ccccc3)nc3c([nH]c4ccccc43)c2=O)cc1	-3.63%	
O=c1cc(-c2ccc(O)c(O)c2)oc2cccc(O)c12	-7.29%	
Cc1ccc(NC(=O)c2ccc(CN3CC(=O)N4CCCCC4C3=O)cc2)c(Cl)c1 (stereo not drawn)		70.8 µM [quencher] (active)
COc1ccc(Cl)cc1NC(=O)CCn1c(=O)c2cccn2c2ccccc21	2.79%	
CCOC(=O)c1ccc(CSc2nnc3cc(C)c4ccccc4n23)cc1		1.41 µM [quencher] (active)
COC(=O)c1cc(NC(=O)c2sc3ccccc3c2Cl)cc(C(=O)OC)c1	3.06%	
Cc1ccc(C)c2sc(NC(=O)c3ccc(S(=O)(=O)N4CCCC4)cc3)nc12	-1.98%	
CCS(=O)(=O)N1CCc2cc(C(=O)NCc3ccc(C)cc3)ccc21	-1.18%	
CCC(=O)N1N=C(c2ccc(OC)cc2)CC1c1cn(-c2ccccc2)nc1-c1cccs1 (stereo not drawn)	0.912%	
CCOc1cccc(NC(=O)c2ccc(F)c(S(=O)(=O)N(CC)c3cccc(C)c3)c2)c1	-2.68%	
O=C(Nc1ccon1)c1sc2ccccc2c1Cl	-5.33%	
CCn1c(=O)c(=O)n(CC)c2cc(N3CCCCC3)c(NC(=O)c3ccc(Cl)cc3)cc21	-11.1%	
COc1cccc(CNC(=O)c2ccc3c(c2)sc2nc(-c4cccc(OC)c4)cn23)c1	-4.52%	
COc1ccc(-c2cn(-c3ccc(OC)cc3)c(=S)[nH]2)cc1	-1.99%	
Cc1cc2oc(=O)cc(CN3CCN(S(=O)(=O)c4cccs4)CC3)c2cc1C(C)C		7.08 µM [quencher] (active)
CCOC(=O)c1c(NC(=O)Cc2coc3ccc(CC)cc23)sc2c1CCC2	7.09%	
COc1cccc(NC(=O)C2CCN(c3cc(C)nc4c(-c5ccc(Cl)cc5)c(C)nn34)CC2)c1		89.1 µM [quencher] (active)
CC(C)(C)c1ccc(C(=O)NCC(c2ccc(Cl)cc2)N2CCOCC2)cc1 (stereo not drawn)		10 µM [quencher] (active)

SMILES	fluorescence change, negative = quenching	Potency
COc1ccc2c(CN3CCN(S(=O)(=O)c4cccs4)CC3)cc(=O)oc2c1	5.04%	
Cc1ccc(CN2CCCn3nc(C(=O)NCc4ccccc4Cl)cc3C2=O)cc1	-1.63%	
Cc1c(-c2nc(-c3ccc4c(c3)OCO4)no2)nnn1-c1ccc(Br)cc1F	0.271%	
CCOCCCNC(=O)c1c(NC(=O)Cc2coc3c(C)c(C)ccc23)sc2c1CCC2	-22.2%	
COc1cc(OC)cc(C(=O)Nc2ccc3nc(Nc4cccc(C(F)(F)F)c4)cc(C)c3c2)c1	-12.6%	
Cc1ccc(C)c(N2CCN(S(=O)(=O)c3ccc4c(c3)C(C(C)C)C(=O)N4)CC2)c1 (stereo not drawn)	-3.11%	
O=C(c1ccco1)n1nc(-c2ccc(Cl)cc2)nc1NCc1ccccc1	2.98%	
Cc1ccc(Cl)cc1N(C)C(=O)Cn1nc(Cc2cccnc2)c2ccccc2c1=O	-1.68%	
Cn1c(C(=O)Nc2cccc(C(F)(F)F)c2)cc2c(=O)n3ccccc3nc21		44.7 µM [quencher] (active)
Cc1ccc(C)c(Oc2c(C(F)(F)F)oc3c(CN4CCN(C)CC4)c(O)ccc3c2=O)c1	0.669%	
O=S(=O)(c1cccs1)N1CCN(Cc2ccccc2)CC1	-0.111%	
CN(C)S(=O)(=O)c1cccc(NC(=S)N/N=C/C(=O)c2ccccc2)c1		4.47 µM [quencher] (active)
CC(C)CCCCCOC(=O)CS	-0.794% [at 201 µM]	
COc1ccc(-c2c(C)nn3c(N4CCC(C(=O)NCCC(C)C)CC4)cc(C)nc23)cc1OC	1.53%	
COc1ccc(-c2c(C)nn3c(N4CCC(C(=O)N5CCCCC5)CC4)cc(C)nc23)cc1OC	-3.06%	
Cn1c2ccccc2c(=O)c2c(O)cccc21	-3.09%	
Cc1ccc(Cn2c(CNC(=O)Cc3cccc(C)c3)nc3cccnc32)cc1	0.294%	
Cc1ccc(C(=O)Nc2cc3c(cc2N2CCCC2)n(C)c(=O)c(=O)n3C)cc1	5.45%	
COc1ccc(CNc2nc(-c3ccc(Cl)cc3)nn2S(=O)(=O)c2ccc(C)cc2)cc1	-14.6%	
COc1cc(OC)c(-n2c(C)cc(C=O)c2C)cc1Cl	0.922%	
Cc1nc2nc(SCC(=O)NC3CCC(C)CC3)nn2c(C)c1Cc1ccccc1Cl (stereo not drawn)	-2.74%	
O=C(NCC(c1ccc2c(c1)OCO2)N1CCN(c2ccccc2)CC1)C(=O)Nc1ccccc1F (stereo not drawn)	-23.7%	
CCOc1ccccc1NC(=O)Cn1c(=O)n(-c2cccc(C)c2)c(=O)c2c1c1cc(OC)ccc1n2C	0.837%	
Cc1c(NC(=O)C(C)(C)C)cccc1-c1nc2ccccc2s1	7.43%	
